Laboratory results from ChEMBL document CHEMBL2218924, “A broad activity screen in support of a chemogenomic map for kinase signalling research and drug discovery” (Biochem J, 2013).

The compounds below were run against T1, Dual specificity tyrosine-phosphorylation-regulated kinase 2 (Homo sapiens) (UniProt Q92630). Conditions: at 1 µM.
T1 sequence (whole entry): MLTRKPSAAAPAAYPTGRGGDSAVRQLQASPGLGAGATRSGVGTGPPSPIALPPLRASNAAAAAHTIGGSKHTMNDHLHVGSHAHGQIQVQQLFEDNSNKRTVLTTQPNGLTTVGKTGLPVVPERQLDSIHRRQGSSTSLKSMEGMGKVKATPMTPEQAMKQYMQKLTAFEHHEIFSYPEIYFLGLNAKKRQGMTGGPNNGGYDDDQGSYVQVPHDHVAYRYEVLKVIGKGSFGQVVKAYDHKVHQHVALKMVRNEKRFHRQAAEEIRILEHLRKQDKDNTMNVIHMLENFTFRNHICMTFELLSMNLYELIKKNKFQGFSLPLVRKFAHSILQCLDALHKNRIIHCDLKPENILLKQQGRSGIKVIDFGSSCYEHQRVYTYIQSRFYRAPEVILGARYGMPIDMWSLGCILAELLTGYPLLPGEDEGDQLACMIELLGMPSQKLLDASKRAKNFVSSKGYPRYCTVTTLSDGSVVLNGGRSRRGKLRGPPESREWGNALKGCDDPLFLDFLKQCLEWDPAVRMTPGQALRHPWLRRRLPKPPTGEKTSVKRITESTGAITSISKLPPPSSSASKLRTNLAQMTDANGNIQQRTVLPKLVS
For `O=C(NC(NC(=S)Nc1ccc(F)c([N+](=O)[O-])c1)C(Cl)(Cl)Cl)C(c1ccccc1)c1ccccc1` (stereo unspecified), the residual activity was 98%. For `O=C(CCCc1ccc(-c2ccccc2F)cc1)Nc1ccc(O)cc1`, the residual activity was 105%. Compound `CC(C)c1nn(-c2c(Cl)cccc2Cl)c2nc(Cc3ccc(OCCO)cc3)[nH]c(=O)c12` has a residual activity of 96%. For `Cn1sc(=O)n(Cc2ccccc2)c1=O`, the residual activity was 96%. For `CC(C)[C@H](CO)Nc1nc(Nc2cc(N)cc(Cl)c2)c2ncn(C(C)C)c2n1`, the residual activity was 94%. `CCN1/C(=C/C(C)=O)Sc2ccc(OC)cc21` was tested, and the residual activity was 5%. With `N#C/C(=C\c1ccc(O)c(O)c1)C(=O)NCc1ccccc1` the residual activity was 87%. Work on `O=C(c1ccccc1)c1ccc(N2CCOCC2)cc1O` yielded a residual activity of 100%.

These compounds were tested against T1, Dual specificity tyrosine-phosphorylation-regulated kinase 2 (Homo sapiens). Conditions: at 10 µM.
For `O=C(NC(NC(=S)Nc1ccc(F)c([N+](=O)[O-])c1)C(Cl)(Cl)Cl)C(c1ccccc1)c1ccccc1` (stereo unspecified), the residual activity was 100%. With `O=C(CCCc1ccc(-c2ccccc2F)cc1)Nc1ccc(O)cc1` the residual activity was 91%. Work on `CC(C)c1nn(-c2c(Cl)cccc2Cl)c2nc(Cc3ccc(OCCO)cc3)[nH]c(=O)c12` yielded a residual activity of 106%. Compound `Cn1sc(=O)n(Cc2ccccc2)c1=O` has a residual activity of 82%. With `CC(C)[C@H](CO)Nc1nc(Nc2cc(N)cc(Cl)c2)c2ncn(C(C)C)c2n1` the residual activity was 74%. Work on `CCN1/C(=C/C(C)=O)Sc2ccc(OC)cc21` yielded a residual activity of -5%. In the case of `CCCC(=O)Oc1ccc2[nH]c(C(=O)c3cc4ccccc4[nH]3)cc2c1`, the residual activity is reported as 102%. Compound `CN(C)S(=O)(=O)c1ccc2c(c1)/C(=C/c1cc3c([nH]1)CCCC3)C(=O)N2` has a residual activity of 91%. For `N#C/C(=C\c1ccc(O)c(O)c1)C(=O)NCc1ccccc1`, the residual activity was 73%. Work on `O=C(c1ccccc1)c1ccc(N2CCOCC2)cc1O` yielded a residual activity of 93%.

These compounds were tested against Epidermal growth factor receptor (Homo sapiens) (UniProt P00533). Conditions: at 1 µM.
Chain of Epidermal growth factor receptor (Homo sapiens) (P00533 whole entry): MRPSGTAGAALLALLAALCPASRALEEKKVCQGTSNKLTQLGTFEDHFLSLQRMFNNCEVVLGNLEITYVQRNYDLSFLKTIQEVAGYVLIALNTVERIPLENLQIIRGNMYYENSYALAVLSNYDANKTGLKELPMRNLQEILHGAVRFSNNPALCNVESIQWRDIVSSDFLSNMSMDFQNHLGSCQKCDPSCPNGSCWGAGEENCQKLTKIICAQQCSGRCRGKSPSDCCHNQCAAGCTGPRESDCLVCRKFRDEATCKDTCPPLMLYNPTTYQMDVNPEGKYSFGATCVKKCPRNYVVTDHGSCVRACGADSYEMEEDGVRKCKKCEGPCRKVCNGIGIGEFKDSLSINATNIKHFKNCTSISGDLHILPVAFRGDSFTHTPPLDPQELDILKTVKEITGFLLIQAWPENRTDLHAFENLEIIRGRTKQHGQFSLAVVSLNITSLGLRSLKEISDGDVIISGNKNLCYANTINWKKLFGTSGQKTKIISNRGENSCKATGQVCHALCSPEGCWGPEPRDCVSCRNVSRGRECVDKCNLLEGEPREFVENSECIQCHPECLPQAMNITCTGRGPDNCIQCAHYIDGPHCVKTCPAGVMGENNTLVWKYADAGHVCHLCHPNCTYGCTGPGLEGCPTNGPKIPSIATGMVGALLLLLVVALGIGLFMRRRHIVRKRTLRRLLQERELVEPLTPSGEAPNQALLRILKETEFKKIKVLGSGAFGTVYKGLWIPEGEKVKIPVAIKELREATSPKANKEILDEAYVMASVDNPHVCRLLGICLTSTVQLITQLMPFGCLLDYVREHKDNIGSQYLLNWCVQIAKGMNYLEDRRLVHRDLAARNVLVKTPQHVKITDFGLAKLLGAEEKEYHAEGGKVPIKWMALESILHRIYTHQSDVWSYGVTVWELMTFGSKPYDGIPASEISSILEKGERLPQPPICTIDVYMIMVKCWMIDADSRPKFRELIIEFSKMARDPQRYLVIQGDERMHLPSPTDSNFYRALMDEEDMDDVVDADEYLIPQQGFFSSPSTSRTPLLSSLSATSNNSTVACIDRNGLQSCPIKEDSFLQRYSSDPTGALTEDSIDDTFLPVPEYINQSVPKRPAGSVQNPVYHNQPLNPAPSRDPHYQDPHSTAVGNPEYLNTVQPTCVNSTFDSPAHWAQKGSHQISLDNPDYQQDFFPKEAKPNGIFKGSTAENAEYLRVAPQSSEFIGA
`COc1ccc(COc2ccc(Cc3cnc(N)nc3N)cc2OC)cc1` gave a residual activity of 112%. Compound `O=c1c(-c2ccc(F)cc2)c(-c2ccncc2)[nH]n1-c1ccc(Cl)cc1` has a residual activity of 54%. `N#C/C(=C\c1ccc(O)c(O)c1)C(=O)NCc1ccccc1` showed a residual activity of 125%.

Each compound was assayed against T2, Ephrin type-A receptor 1 (Homo sapiens) (UniProt P21709). Conditions: at 1 µM.
T2 sequence (whole entry): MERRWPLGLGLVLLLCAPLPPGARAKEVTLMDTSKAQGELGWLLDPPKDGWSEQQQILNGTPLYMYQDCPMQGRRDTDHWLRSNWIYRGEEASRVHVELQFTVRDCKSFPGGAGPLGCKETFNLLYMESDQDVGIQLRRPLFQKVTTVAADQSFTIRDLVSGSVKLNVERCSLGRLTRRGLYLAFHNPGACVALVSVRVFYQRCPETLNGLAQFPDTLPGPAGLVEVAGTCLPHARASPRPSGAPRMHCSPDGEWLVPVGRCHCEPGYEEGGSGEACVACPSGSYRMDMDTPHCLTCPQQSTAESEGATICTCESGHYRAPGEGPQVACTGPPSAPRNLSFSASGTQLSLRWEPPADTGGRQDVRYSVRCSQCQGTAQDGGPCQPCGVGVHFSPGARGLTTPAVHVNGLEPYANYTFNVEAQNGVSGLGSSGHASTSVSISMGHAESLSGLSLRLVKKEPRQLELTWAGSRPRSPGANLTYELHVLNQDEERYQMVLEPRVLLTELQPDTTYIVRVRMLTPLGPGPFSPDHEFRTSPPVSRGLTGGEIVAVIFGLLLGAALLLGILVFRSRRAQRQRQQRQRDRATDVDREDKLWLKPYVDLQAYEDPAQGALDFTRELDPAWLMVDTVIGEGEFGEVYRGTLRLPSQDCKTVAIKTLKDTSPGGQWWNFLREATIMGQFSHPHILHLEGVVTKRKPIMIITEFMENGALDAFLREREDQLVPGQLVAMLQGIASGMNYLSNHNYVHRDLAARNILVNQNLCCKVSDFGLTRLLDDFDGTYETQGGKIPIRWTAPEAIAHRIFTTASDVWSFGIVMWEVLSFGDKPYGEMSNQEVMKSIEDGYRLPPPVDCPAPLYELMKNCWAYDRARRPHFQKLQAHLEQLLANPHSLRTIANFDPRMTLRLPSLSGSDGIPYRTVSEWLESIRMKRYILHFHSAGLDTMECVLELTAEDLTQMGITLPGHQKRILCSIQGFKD
Compound `O=C(NC(NC(=S)Nc1ccc(F)c([N+](=O)[O-])c1)C(Cl)(Cl)Cl)C(c1ccccc1)c1ccccc1` (stereo unspecified) has a residual activity of 104%. In the case of `O=C(CCCc1ccc(-c2ccccc2F)cc1)Nc1ccc(O)cc1`, the residual activity is reported as 93%. In the case of `O=S(=O)(c1cccc2cnccc12)N1CCCNCC1`, the residual activity is reported as 100%. Work on `O=C1NC(=O)C(c2c[nH]c3ccccc23)=C1c1c[nH]c2ccccc12` yielded a residual activity of 77%. `COc1ccc(Cl)cc1NC(=O)Nc1cc(C)nc2ccccc12` gave a residual activity of 89%. `CCOC(=O)c1c(C)[nH]c(/C=C2\C(=O)Nc3ccccc32)c1C` was tested, and the residual activity was 83%. With `Nc1nc(Nc2ccc(S(N)(=O)=O)cc2)nn1C(=O)c1c(F)cccc1F` the residual activity was 58%. `CC(C)(C)c1nc2c3ccc(F)cc3c3c(=O)[nH]ccc3c2[nH]1` gave a residual activity of 74%. `CC(C)c1nn(-c2c(Cl)cccc2Cl)c2nc(Cc3ccc(OCCO)cc3)[nH]c(=O)c12` gave a residual activity of 105%. With `Cn1sc(=O)n(Cc2ccccc2)c1=O` the residual activity was 96%. `CC(C)[C@H](CO)Nc1nc(Nc2cc(N)cc(Cl)c2)c2ncn(C(C)C)c2n1` showed a residual activity of 95%. Work on `CC(C)N(CCC(=O)c1ccc2ccccc2c1)Cc1ccccc1` yielded a residual activity of 75%. With `COc1cc2nccc(Oc3ccc(NC(=O)Nc4cc(C)on4)c(Cl)c3)c2cc1OC` the residual activity was 10%. `NCCNc1ncc(C(N)=O)c(Nc2cccc(C(F)(F)F)c2)n1` showed a residual activity of 81%. Work on `CCCC(=O)Oc1ccc2[nH]c(C(=O)c3cc4ccccc4[nH]3)cc2c1` yielded a residual activity of 88%. `O=C1Nc2ccccc2/C1=C\c1c(Cl)[nH]c2ccccc12` gave a residual activity of 87%. In the case of `CN(C)S(=O)(=O)c1ccc2c(c1)/C(=C/c1cc3c([nH]1)CCCC3)C(=O)N2`, the residual activity is reported as 96%. Work on `COc1ccc2c(c1)c(C1=C(c3c[nH]c4ccccc34)C(=O)NC1=O)cn2CCCN(C)C` yielded a residual activity of 71%. `O=C(c1ccccc1)c1ccc(N2CCOCC2)cc1O` gave a residual activity of 88%. `NC(=O)Nc1sc(-c2ccc(F)cc2)cc1C(N)=O` showed a residual activity of 9%. In the case of `CCCCc1c(-c2ccc(OC)cc2)[nH]c2nccnc12`, the residual activity is reported as 29%.

These compounds were tested against T2, Ephrin type-A receptor 1 (Homo sapiens). Conditions: at 10 µM.
In the case of `O=C(NC(NC(=S)Nc1ccc(F)c([N+](=O)[O-])c1)C(Cl)(Cl)Cl)C(c1ccccc1)c1ccccc1` (stereo unspecified), the residual activity is reported as 92%. Work on `O=C(CCCc1ccc(-c2ccccc2F)cc1)Nc1ccc(O)cc1` yielded a residual activity of 86%. `O=C1NC(=O)C(c2c[nH]c3ccccc23)=C1c1c[nH]c2ccccc12` was tested, and the residual activity was 22%. Work on `COc1ccc(Cl)cc1NC(=O)Nc1cc(C)nc2ccccc12` yielded a residual activity of 89%. `CCOC(=O)c1c(C)[nH]c(/C=C2\C(=O)Nc3ccccc32)c1C` showed a residual activity of 118%. `Nc1nc(Nc2ccc(S(N)(=O)=O)cc2)nn1C(=O)c1c(F)cccc1F` gave a residual activity of 6%. Work on `CC(C)c1nn(-c2c(Cl)cccc2Cl)c2nc(Cc3ccc(OCCO)cc3)[nH]c(=O)c12` yielded a residual activity of 73%. Work on `Cn1sc(=O)n(Cc2ccccc2)c1=O` yielded a residual activity of 93%. In the case of `CC(C)[C@H](CO)Nc1nc(Nc2cc(N)cc(Cl)c2)c2ncn(C(C)C)c2n1`, the residual activity is reported as 11%. For `CC(C)N(CCC(=O)c1ccc2ccccc2c1)Cc1ccccc1`, the residual activity was 85%. With `COc1ccc(COc2ccc(Cc3cnc(N)nc3N)cc2OC)cc1` the residual activity was 77%. In the case of `O=c1c(-c2ccc(F)cc2)c(-c2ccncc2)[nH]n1-c1ccc(Cl)cc1`, the residual activity is reported as 56%. `COc1cc2nccc(Oc3ccc(NC(=O)Nc4cc(C)on4)c(Cl)c3)c2cc1OC` showed a residual activity of 6%. Compound `NCCNc1ncc(C(N)=O)c(Nc2cccc(C(F)(F)F)c2)n1` has a residual activity of 45%. In the case of `CCCC(=O)Oc1ccc2[nH]c(C(=O)c3cc4ccccc4[nH]3)cc2c1`, the residual activity is reported as 94%. For `O=C1Nc2ccccc2/C1=C\c1c(Cl)[nH]c2ccccc12`, the residual activity was 72%. With `CN(C)S(=O)(=O)c1ccc2c(c1)/C(=C/c1cc3c([nH]1)CCCC3)C(=O)N2` the residual activity was 96%. `COc1ccc2c(c1)c(C1=C(c3c[nH]c4ccccc34)C(=O)NC1=O)cn2CCCN(C)C` showed a residual activity of 42%. For `O=S(=O)(NCCNC/C=C/c1ccc(Br)cc1)c1cccc2cnccc12`, the residual activity was 63%. For `O=C(c1ccccc1)c1ccc(N2CCOCC2)cc1O`, the residual activity was 95%. `NC(=O)Nc1sc(-c2ccc(F)cc2)cc1C(N)=O` showed a residual activity of 6%. Work on `COc1cc2c(cc1OC)-c1n[nH]c(Nc3cccc(F)c3)c1C2` yielded a residual activity of 34%. Work on `CCCCc1c(-c2ccc(OC)cc2)[nH]c2nccnc12` yielded a residual activity of 3%. Work on `Cc1cc(C)c(/C=C2\C(=O)Nc3ccccc32)[nH]1` yielded a residual activity of 103%.
